The source of these data is PubChem BioAssay (NCI).

Test systems include SK-MEL-2 melanoma; EKVX NSCLC; SN12C renal; UO-31 renal; TK-10 renal; ACHN renal; A498 renal; CCRF-CEM leukemia; MOLT-4 leukemia; SR leukemia.
Common to all, as to test: NCI-60 one-dose screen, 48 h (100 = growth as untreated, 0 = no growth, -100 = all killed)
Settings in all cases: 10 µM unless noted

This is part of a sample that, as a whole, favours compounds with a hit. Of some 83,000 tested, about 20% had one in any assay.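 A percent growth of 40 corresponds to 60% growth inhibition; 0 means no net growth; -100 means all cells died. Active threshold: below 10.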 Unmarked numbers belong to inactive results. Calls of active or inactive are those of the source.

As for `CCCn1cc(/C=N\N=C2\C(=O)Nc3ccc(C)cc32)c2ccccc21`, the growth in the assay with SK-MEL-2 melanoma is 35.1%; in the assay with EKVX NSCLC, 50.5%; in the assay on SN12C renal it was 49.9%; with UO-31 renal it was 60%; in the assay with TK-10 renal, 107%; in the assay with ACHN renal, 55.7%. Moreover, the growth in the assay with A498 renal was 57.2%; in the assay with CCRF-CEM leukemia it was -0.646% (active); in the assay with MOLT-4 leukemia it was -9.9% (active); in the assay on SR leukemia, 11.6%.
As to `CCOC(=O)c1c(C)nc2c(c1N)/C(=C/c1cccs1)C(=O)N2Cc1ccccc1`, the growth in the assay on SK-MEL-2 melanoma is 60%; in the assay with EKVX NSCLC, 82%; in the assay on SN12C renal, 73.2%; in the assay with UO-31 renal, 45.6%; with TK-10 renal, 90.1%; in the assay on ACHN renal, 79.7%. The growth in the assay with A498 renal was 70.2%; in the assay with CCRF-CEM leukemia, 29.8%; with MOLT-4 leukemia, 18.8%; in the assay with SR leukemia, 9.76% (active).
`CCCCn1c(=O)c(/C=C/C(=O)/C=C/c2ccc(O)c(OC)c2)cc2ccc(Cl)cc21`: the growth in the assay with SK-MEL-2 melanoma was 42.1%; in the assay with EKVX NSCLC, 40.1%; in the assay with SN12C renal it was 12.3%; with UO-31 renal it was 6.03% (active); in the assay with TK-10 renal, 54.2%; in the assay on ACHN renal, 19.9%. The growth in the assay with A498 renal is 77.6%; with CCRF-CEM leukemia, 2.91% (active); in the assay on MOLT-4 leukemia, 8.28% (active); in the assay on SR leukemia, 3.78% (active).
Consider `CNS(=O)(=O)c1cccc(-c2ccc3c4c(n(C)c(=O)c3c2)-c2ccccc2C4=O)c1`, for which the growth in the assay with SK-MEL-2 melanoma was 113%; in the assay with EKVX NSCLC, 51.7%; in the assay with SN12C renal, 19.5%; in the assay on UO-31 renal it was 35.4%; in the assay on TK-10 renal, 85.5%; in the assay on ACHN renal it was 0.944% (active). In addition, the growth with A498 renal was 72.1%; in the assay on CCRF-CEM leukemia it was 6.13% (active); in the assay on MOLT-4 leukemia, -1.83% (active); in the assay on SR leukemia, 3.35% (active).
Consider `Nc1c(C(=O)Nc2ccccn2)sc2nc3c(cc12)C(=O)CCC3`, for which the growth with SK-MEL-2 melanoma was 32.9%; with EKVX NSCLC, 34.4%; in the assay with SN12C renal it was 43.6%; in the assay with UO-31 renal it was 59.3%; with TK-10 renal, 64.2%; with ACHN renal, 59.5%. In addition, the growth was 2.05% (active) with A498 renal, 47.9% in the assay with CCRF-CEM leukemia, 69.7% in the assay on MOLT-4 leukemia and 40.6% with SR leukemia.
On to `Nc1cc(N)c(S(=O)(=O)O)cc1N=Nc1cc([N+](=O)[O-])ccc1O`, for which the growth was 98.1% with SK-MEL-2 melanoma; 103% in the assay on EKVX NSCLC; 100% in the assay on SN12C renal; 89.4% in the assay on UO-31 renal; 102% in the assay on TK-10 renal; 109% in the assay with ACHN renal. Further, the growth in the assay with A498 renal is 103%; with CCRF-CEM leukemia, 93.9%; in the assay on MOLT-4 leukemia, 90.5%; in the assay with SR leukemia, 90.3%.
`C=CCn1c(CN2CCN(c3cc4c(cc3F)c(=O)c(C(=O)O)cn4C3CC3)CC2)n[nH]c1=S`: the growth in the assay on SK-MEL-2 melanoma is 104%; with EKVX NSCLC, 101%; in the assay on SN12C renal, 104%; with UO-31 renal, 83.7%; in the assay on TK-10 renal, 88.9%; with ACHN renal, 102%. Further, the growth is 98.2% with A498 renal, 90.1% with CCRF-CEM leukemia, 94.2% with MOLT-4 leukemia and 99.1% in the assay on SR leukemia.
As for `N#C/C(=C/c1ccc(O)c([N+](=O)[O-])c1)c1nc(-c2ccc([N+](=O)[O-])cc2)cs1`, the growth in the assay on SK-MEL-2 melanoma is 16.9%; in the assay on EKVX NSCLC, 26.5%; in the assay with SN12C renal, 36.3%; with UO-31 renal it was 37.6%; in the assay with TK-10 renal, 52.7%; in the assay on ACHN renal, 36.1%. The growth in the assay with A498 renal was 21.3%; with CCRF-CEM leukemia it was 25.5%; with MOLT-4 leukemia, 25.1%; in the assay on SR leukemia it was 47.7%.
As to `N#Cc1ccc(C2C3=C(CCCC3=O)OC3=C2C(=O)c2ccccc2C3=O)cc1` (stereo not given), the growth was 43.7% in the assay on SK-MEL-2 melanoma; 63.1% in the assay with EKVX NSCLC; 12.6% in the assay with SN12C renal; 85.8% in the assay with UO-31 renal; 99.7% in the assay with TK-10 renal; 66.7% in the assay with ACHN renal. Further, the growth with A498 renal was 109%; in the assay with CCRF-CEM leukemia it was 15.8%; in the assay on MOLT-4 leukemia, -6.58% (active); with SR leukemia, 60.9%.
In the case of `COc1ccc(-c2cc(-c3nnc(SCC(=O)Nc4ccc(/C(C)=N\O)cc4)o3)c3ccccc3n2)cc1`, the growth in the assay with SK-MEL-2 melanoma was 98%; in the assay with EKVX NSCLC, 103%; in the assay on SN12C renal it was 104%; in the assay with UO-31 renal, 97.7%; in the assay with TK-10 renal it was 96.4%; in the assay with ACHN renal it was 117%. Besides, the growth with A498 renal is 101%; in the assay with CCRF-CEM leukemia it was 97.9%; with MOLT-4 leukemia, 106%; with SR leukemia it was 113%.
For the compound `CCOC(=O)/C=C1\SC(=Nc2ccc(C#N)cc2)N(CCN2C(=O)/C(=C/C(=O)OCC)SC2=Nc2ccc(C#N)cc2)C1=O`, the growth with SK-MEL-2 melanoma was 80.8%; in the assay on EKVX NSCLC, 35.2%; in the assay with SN12C renal, 24.2%; with UO-31 renal, 56.6%; in the assay on TK-10 renal it was 87.4%; in the assay with ACHN renal it was 78.6%. In addition, the growth is 63.7% with A498 renal, 1.57% (active) in the assay with CCRF-CEM leukemia, 9.39% (active) in the assay on MOLT-4 leukemia and 1.69% (active) in the assay with SR leukemia.
Regarding `CCN(CC)CC#CCOC(=O)[C@]1(C)CCC[C@]2(C)[C@H]3C[C@H]4C(C(C)C)=C[C@]3(CC[C@H]21)[C@@H]1C(=O)CCC(=O)[C@@H]14`, the growth was 72.3% with SK-MEL-2 melanoma; 55.9% in the assay on EKVX NSCLC; 57.1% in the assay with SN12C renal; 50.9% in the assay with UO-31 renal; 95.4% in the assay with TK-10 renal; 72.5% in the assay on ACHN renal. Also, the growth is 102% with A498 renal, 20.5% in the assay with CCRF-CEM leukemia, 10.7% in the assay with MOLT-4 leukemia and 10.2% in the assay on SR leukemia.
Take `CN(C)[C@@H]1C(=O)C(C(N)=O)=C(O)[C@@]2(O)C(=O)C3=C(O)c4c(O)cc(CN5CCc6ccccc6C5)c(Cl)c4C[C@H]3C[C@@H]12`: the growth is -90.6% (active) in the assay with SK-MEL-2 melanoma; -90.3% (active) in the assay with EKVX NSCLC; -73% (active) in the assay with SN12C renal; -95.5% (active) with UO-31 renal; -84.3% (active) in the assay on TK-10 renal; -76.1% (active) with ACHN renal. Further, the growth in the assay with A498 renal was -89.2% (active); in the assay on CCRF-CEM leukemia, -40.7% (active); with MOLT-4 leukemia, -67.9% (active); in the assay on SR leukemia, -50.7% (active).
Regarding `COc1cc(NC(=O)COc2cc(C)nc3ccc(OC)cc23)cc(OC)c1`, the growth in the assay with SK-MEL-2 melanoma is 92.2%; in the assay on EKVX NSCLC, 91.5%; with SN12C renal, 88.9%; in the assay on UO-31 renal, 69.8%; with TK-10 renal it was 96.5%; with ACHN renal it was 82%. Besides, the growth was 63.7% in the assay with A498 renal, 82% in the assay with CCRF-CEM leukemia, 89.9% in the assay on MOLT-4 leukemia and -8.57% (active) with SR leukemia.
Turning to `Cc1cnc(SCc2ccc(Cl)cc2)[nH]c1=S`, the growth in the assay with SK-MEL-2 melanoma is 88.5%; in the assay with EKVX NSCLC it was 103%; in the assay with SN12C renal, 103%; in the assay with UO-31 renal, 93.9%; with TK-10 renal, 95.1%; in the assay with ACHN renal, 104%. Further, the growth was 90.7% in the assay on A498 renal, 106% in the assay on CCRF-CEM leukemia, 106% in the assay on MOLT-4 leukemia and 89.7% in the assay on SR leukemia.
For `CC1(C)[C@@H](O)CC[C@]2(C)[C@H]3CC[C@@H]4[C@H]5[C@H](c6cn(-c7ccccc7)nn6)CC[C@]5(CO)CC[C@@]4(C)[C@]3(C)CC[C@@H]12`, the growth was 92.4% in the assay with SK-MEL-2 melanoma; 88% in the assay on EKVX NSCLC; 90% in the assay with SN12C renal; 79.9% with UO-31 renal; 98.4% in the assay on TK-10 renal; 84.4% in the assay with ACHN renal. For the same compound, the growth in the assay on A498 renal was 87.6%; with CCRF-CEM leukemia it was 94.4%; in the assay with MOLT-4 leukemia, 67.7%; in the assay on SR leukemia, 64.7%.
Turning to `C=C(C)[C@@H]1CCC=C2CC[C@]3(C)[C@H](CC[C@@H]4[C@@]5(C)CCCNC(C)(C)[C@@H]5CC[C@]43C)[C@H]21`, the growth in the assay on SK-MEL-2 melanoma is 77.9%; in the assay with EKVX NSCLC, 94.6%; in the assay with SN12C renal it was 65.2%; with UO-31 renal, 75.4%; in the assay with TK-10 renal, 104%; in the assay on ACHN renal, 78.7%. Also, the growth in the assay on A498 renal is 101%; in the assay with CCRF-CEM leukemia it was 40.1%; with MOLT-4 leukemia, 0.148% (active); in the assay on SR leukemia, -25.7% (active).
As to `CN1C(=O)c2cc(Cl)nc3c(NC(=O)c4cccc(Cl)c4)c(Cl)c(NC(=O)c4cccc(Cl)c4)c1c23`, the growth is -39% (active) in the assay on SK-MEL-2 melanoma; 27.4% with EKVX NSCLC; -43.2% (active) in the assay with SN12C renal; -61.8% (active) in the assay with UO-31 renal; 39.9% with TK-10 renal; -61.7% (active) with ACHN renal. The growth in the assay with A498 renal was 96.6%; in the assay on CCRF-CEM leukemia it was 7.27% (active); with MOLT-4 leukemia, -19.9% (active); in the assay with SR leukemia, -44.7% (active).
In the case of `CCCCCCC/C=C/[C@H]1O[C@]23C(=O)C[C@@]4(C[C@@H](OC5OC(CO)C(O)C(O)C5O)C[C@@H]4[C@H]2C=C1C)OC3=O` (stereo not given in full), the growth with SK-MEL-2 melanoma was -9.46% (active); in the assay with EKVX NSCLC it was 86.9%; with SN12C renal, 26.7%; in the assay on UO-31 renal it was 3.36% (active); with TK-10 renal it was 35.8%; with ACHN renal it was 4.9% (active). The growth was 70.1% in the assay on A498 renal, 19% in the assay on CCRF-CEM leukemia, 8.32% (active) with MOLT-4 leukemia and 6.22% (active) with SR leukemia.
For `Nc1ccc(C2=NN(C(=O)c3cc(-c4ccc(Cl)cc4)nc4ccccc34)C(c3ccc(Cl)cc3)C2)cc1` (stereo not given), the growth in the assay on SK-MEL-2 melanoma is 34.7%; in the assay on EKVX NSCLC, 42.8%; with SN12C renal it was 56.5%; in the assay with UO-31 renal it was 47.6%; in the assay on TK-10 renal it was 55.3%; with ACHN renal, 54.4%. Moreover, the growth in the assay with A498 renal is 31.1%; in the assay on CCRF-CEM leukemia it was 17.8%; with MOLT-4 leukemia it was 42.6%; in the assay with SR leukemia, 25.7%.
For `Cc1nc2sc(C(=O)Nc3ccccc3Cl)c(N)c2cc1C(C)O` (stereo not given), the growth in the assay with SK-MEL-2 melanoma was 75%; in the assay with EKVX NSCLC, 89%; in the assay on SN12C renal, 89.4%; with UO-31 renal, 96.3%; in the assay on TK-10 renal, 81.7%; in the assay with ACHN renal, 96.2%. The growth was 70.7% in the assay on A498 renal, 79.5% with CCRF-CEM leukemia, 64% in the assay on MOLT-4 leukemia and 33.2% with SR leukemia.
